Rows were chosen to be rich in hits. Some 18% of all compounds tested hit in one or more screens of this group.
RORgamma inh – inhibitors of mouse ROR gamma transcriptional activity; P51450; Drosophila S2 Gal4-RORgamma UAS-luciferase reporter, 20 h; Potency, µM (highest dose often 53.6 µM), actives largely listed as inhibitors; 310,000 compounds, 5.4% hits; AID 2551; note: nearly all actives have a fitted effect of over 60% in size
Target sequence (P51450 whole entry, looked up, the tested form may be a part): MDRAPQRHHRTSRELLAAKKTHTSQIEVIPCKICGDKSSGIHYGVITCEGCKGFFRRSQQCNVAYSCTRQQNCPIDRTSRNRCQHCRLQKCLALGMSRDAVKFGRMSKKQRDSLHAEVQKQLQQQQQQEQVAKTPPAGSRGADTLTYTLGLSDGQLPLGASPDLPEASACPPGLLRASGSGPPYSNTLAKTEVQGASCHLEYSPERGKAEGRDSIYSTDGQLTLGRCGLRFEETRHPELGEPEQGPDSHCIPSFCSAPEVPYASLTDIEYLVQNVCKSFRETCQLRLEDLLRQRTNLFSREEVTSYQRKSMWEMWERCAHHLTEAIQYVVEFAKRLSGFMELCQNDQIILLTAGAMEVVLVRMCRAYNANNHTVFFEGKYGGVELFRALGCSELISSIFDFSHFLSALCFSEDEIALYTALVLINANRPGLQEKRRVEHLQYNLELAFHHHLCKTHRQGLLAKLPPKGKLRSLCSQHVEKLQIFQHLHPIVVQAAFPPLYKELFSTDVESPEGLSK
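A Gal4/UAS one-hybrid system in insect cells: metallothionein-promoter Gal4–ROR gamma fusion plus Photinus luciferase reporter. Copper sulfate 700 uM final, 20 hr ambient incubation, luminescent detection after 10 min with reagent.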
IL-1B inflam inh – inflammasome signaling inhibition, IL-1 beta readout | 360,000 compounds, 4.7% hits | activity change, % at 57.5 µM | THP-1 LPS/ATP IL-1B secretion, AlphaLISA, 16 h; hits give low values | AID 743279; in the data active = activity change below about -50%; inconclusive = mostly about -30% to -49%
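THP-1 cells pretreated 1 hr with compounds (up to 57.5 uM final), then stimulated with LPS (250 ng/mL final) plus ATP (1.25 mM final); secreted IL-1B measured by AlphaLISA after 16 hr, decreased signal indicating inhibition.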
LDHA block – LDHA (human) enzyme inhibition | P00338 | purified LDHA, NADH/diaphorase-resazurin fluorescence; hits give low values | activity change, % (values are at about 110 or 230 µM) | 480,000 compounds, 0.15% hits; in the data active = activity change below about -30%; inconclusive = mostly about -25% to -30%
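Resorufin fluorescence (ex540/em590), read at 0 and 20 min after diaphorase/resazurin addition, reports the NADH left after a 5 min room-temperature reaction of 2 nM human LDH5 with 0.06 mM NADH and 0.2 mM pyruvate.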
VP16 counter – counter-screen for ROR gamma inhibitors: Gal4-VP16 reporter; Drosophila S2 Gal4-VP16 UAS-luciferase, luminescence, 20 h; Potency, µM (doses to about 53.6 µM), hits mostly inhibitors; 310,000 compounds, 3.5% hits; AID 2546;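 note: Gal4-VP16 expression switched on by copper sulfate through the metallothionein promoter; nearly all actives have a fitted effect of over 50% in size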
TDP1 cell noCPT – qHTS for Inhibitors of human tyrosyl-DNA phosphodiesterase 1 (TDP1): qHTS in cells in absence of CPT | DT40 Tdp1-/- hTDP1 cells, no CPT, ATP luminescence, 48 h | Potency, µM (titrated, usually from 46.2 µM), usual class: inhibitors | 420,000 compounds, 15% hits | AID 686978, 2013; note: nearly all actives have a fitted effect of over 55% in size
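Chicken DT40 Tdp1-/- cells complemented with human TDP1, screened without camptothecin (DMSO vehicle only), 400 cells/well. Compounds pin-transferred, cells incubated at 37 °C for at least 48 hr. Growth read as ATP-dependent luminescence (CellTiter-Glo, 30 min at RT).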
TDP1 cell CPT – growth inhibition of DT40 Tdp1-/-;hTDP1 cells with camptothecin (screen for TDP1 inhibitors); chicken DT40 Tdp1-/-;hTDP1 cells + 20 nM CPT, ATP luminescence, 48 h; Potency, µM (series often up to 46.2 µM), usual class: inhibitors; 420,000 compounds, 12% hits; AID 686979; note: nearly all actives have a fitted effect of over 55% in size
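Chicken DT40 Tdp1-/- cells complemented with human TDP1, 400 cells/well, exposed to compounds plus 20 nM camptothecin for at least 48 h at 37 C; viability read as ATP content by CellTiter-Glo luminescence.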
Hits are given with their value. Unless noted, calls come from the whole dose curve; as a rule, active = well fitted curve in the direction sought with a large enough effect; inconclusive = small, poorly fitted or top-dose-only effect, or another doubt; inactive = no such curve, though single readings can be large; an effect the other way counts as inactive or inconclusive.

How did CC(Nc1oc(Cc2cccc3ccccc23)nc1C#N)c1ccccc1 (stereo not drawn) do in these assays?
LDHA block: inactive

How did CC(C)c1ccccc1NC(=O)COC(=O)c1c2c(nc3ccccc13)CCN(Cc1ccccc1)C2 do in these assays?
RORgamma inh: inactive; IL-1B inflam inh: inactive; LDHA block: inactive; VP16 counter: inactive; TDP1 cell noCPT: 10.3µM; TDP1 cell CPT: inconclusive

Results for Cc1ccc(NC(=O)CN2C(=O)N/C(=C\c3cn(-c4cccc(C(=O)O)c4)cn3)C2=O)cc1 ?
LDHA block: inactive

Results for Cc1ccc(C)c(OCCCN2CCc3ccccc3C2)c1 ?
RORgamma inh: inactive; IL-1B inflam inh: inactive; LDHA block: inactive; VP16 counter: inactive; TDP1 cell noCPT: inconclusive; TDP1 cell CPT: 12µM

How did CN1CCN(c2ccnc(N(C)CCCCCCN)n2)CC1 do in these assays?
LDHA block: inactive; TDP1 cell noCPT: inconclusive; TDP1 cell CPT: 13µM

What do the screens show for `CCOC(=O)c1ccccc1NC(=O)Cn1c(-c2nonc2N)nc2ccccc21`?
RORgamma inh: inconclusive; IL-1B inflam inh: inactive; LDHA block: inactive; VP16 counter: inconclusive; TDP1 cell noCPT: 0.92µM; TDP1 cell CPT: 0.82µM

What do the screens show for `COc1ccccc1N(C(C)=O)C1=C(Cl)C(=O)c2ccccc2C1=O`?
IL-1B inflam inh: inconclusive; LDHA block: inactive; TDP1 cell noCPT: 0.73µM; TDP1 cell CPT: 0.52µM

Results for Cc1cc(C)cc(C(=O)NCCc2sc(-c3ccc(F)cc3)nc2C)c1 ?
LDHA block: inactive; TDP1 cell noCPT: 21µM; TDP1 cell CPT: 13µM

What do the screens show for `COc1ccc(OC)c(C(=O)COC(=O)COc2cccc(Cl)c2)c1`?
LDHA block: inactive

How did CN(C)C(=O)c1cccc(NC(=O)/C=C/c2ccccc2)c1 do in these assays?
LDHA block: inactive

Results for O=C(NCC(=O)N1CCSCC1)C1CCCN(S(=O)(=O)c2ccc(Cl)cc2)C1 (stereo not drawn) ?
LDHA block: inactive

Results for CCC(C)NC(=O)C1=CCN(S(=O)(=O)c2ccc(C)cc2)CC1 (stereo not drawn) ?
RORgamma inh: inactive; IL-1B inflam inh: inactive; LDHA block: inactive; VP16 counter: inactive; TDP1 cell noCPT: inactive; TDP1 cell CPT: inactive

How did Cc1cccc(-n2cc(CN3CCCN(C=O)CC3)c(-c3cccc(F)c3)n2)c1 do in these assays?
RORgamma inh: inactive; IL-1B inflam inh: inactive; LDHA block: inactive; VP16 counter: inactive; TDP1 cell noCPT: inconclusive; TDP1 cell CPT: inconclusive

How did CC1C/C(=N\NC(=S)NCc2ccccc2)CC(C)(C)C1 (stereo not drawn) do in these assays?
RORgamma inh: 1.3µM; IL-1B inflam inh: inactive; LDHA block: inactive; VP16 counter: 2.8µM; TDP1 cell noCPT: 26µM; TDP1 cell CPT: inconclusive

How did COc1ccc(/C=N/n2c(=S)n(C)c3ccccc32)cc1OC do in these assays?
RORgamma inh: inactive; IL-1B inflam inh: inactive; LDHA block: inactive; VP16 counter: inactive; TDP1 cell noCPT: inactive; TDP1 cell CPT: inconclusive

What do the screens show for `CCOc1cc(NS(=O)(=O)c2ccccc2)c(OCC)cc1NC(=O)c1ccco1`?
RORgamma inh: inactive; IL-1B inflam inh: inactive; LDHA block: inactive; VP16 counter: inactive; TDP1 cell noCPT: 25.9µM; TDP1 cell CPT: inconclusive

How did Cc1ccc(S(=O)(=O)c2nc(-c3ccccc3)oc2SCC(=O)NC2CCCCC2)cc1 do in these assays?
LDHA block: inactive; TDP1 cell noCPT: inactive; TDP1 cell CPT: inactive

Results for Cc1ccc(C)c(NC(=O)CN(C)C(=O)c2ccccc2OCc2ccc(Cl)cc2)c1 ?
IL-1B inflam inh: -67.8; LDHA block: inactive; TDP1 cell noCPT: inconclusive; TDP1 cell CPT: 23.1µM

What do the screens show for `O=C(NC(=S)N1CCOCC1)c1ccccc1Cl`?
RORgamma inh: 2.8µM; IL-1B inflam inh: inactive; LDHA block: inactive; VP16 counter: inconclusive; TDP1 cell noCPT: inactive; TDP1 cell CPT: inactive

Assay outcomes: PubChem, National Center for Advancing Translational Sciences (NCATS)
